# Laboratory results published in publication PMC4336329 (PLoS ONE, 2015).
# Among all 310,000 compounds or so, about 14,000 (4.5%) showed an effect of 50% or more. The effect is printed as a negative number. Only a selection was taken, and strong results are over-represented in it overall.
# Biological target: human ether-à-go-go-related gene (hERG) potassium channel (human, UniProt Q12809)
# Experiment: primary screen, population patch clamp on CHO cells stably expressing hERG; higher = less effect of the substance
# 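Note: peak tail current of the secondary pulse compared with the same well before compound.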
# Chain of human ether-à-go-go-related gene (hERG) potassium channel (Q12809 whole entry, looked up): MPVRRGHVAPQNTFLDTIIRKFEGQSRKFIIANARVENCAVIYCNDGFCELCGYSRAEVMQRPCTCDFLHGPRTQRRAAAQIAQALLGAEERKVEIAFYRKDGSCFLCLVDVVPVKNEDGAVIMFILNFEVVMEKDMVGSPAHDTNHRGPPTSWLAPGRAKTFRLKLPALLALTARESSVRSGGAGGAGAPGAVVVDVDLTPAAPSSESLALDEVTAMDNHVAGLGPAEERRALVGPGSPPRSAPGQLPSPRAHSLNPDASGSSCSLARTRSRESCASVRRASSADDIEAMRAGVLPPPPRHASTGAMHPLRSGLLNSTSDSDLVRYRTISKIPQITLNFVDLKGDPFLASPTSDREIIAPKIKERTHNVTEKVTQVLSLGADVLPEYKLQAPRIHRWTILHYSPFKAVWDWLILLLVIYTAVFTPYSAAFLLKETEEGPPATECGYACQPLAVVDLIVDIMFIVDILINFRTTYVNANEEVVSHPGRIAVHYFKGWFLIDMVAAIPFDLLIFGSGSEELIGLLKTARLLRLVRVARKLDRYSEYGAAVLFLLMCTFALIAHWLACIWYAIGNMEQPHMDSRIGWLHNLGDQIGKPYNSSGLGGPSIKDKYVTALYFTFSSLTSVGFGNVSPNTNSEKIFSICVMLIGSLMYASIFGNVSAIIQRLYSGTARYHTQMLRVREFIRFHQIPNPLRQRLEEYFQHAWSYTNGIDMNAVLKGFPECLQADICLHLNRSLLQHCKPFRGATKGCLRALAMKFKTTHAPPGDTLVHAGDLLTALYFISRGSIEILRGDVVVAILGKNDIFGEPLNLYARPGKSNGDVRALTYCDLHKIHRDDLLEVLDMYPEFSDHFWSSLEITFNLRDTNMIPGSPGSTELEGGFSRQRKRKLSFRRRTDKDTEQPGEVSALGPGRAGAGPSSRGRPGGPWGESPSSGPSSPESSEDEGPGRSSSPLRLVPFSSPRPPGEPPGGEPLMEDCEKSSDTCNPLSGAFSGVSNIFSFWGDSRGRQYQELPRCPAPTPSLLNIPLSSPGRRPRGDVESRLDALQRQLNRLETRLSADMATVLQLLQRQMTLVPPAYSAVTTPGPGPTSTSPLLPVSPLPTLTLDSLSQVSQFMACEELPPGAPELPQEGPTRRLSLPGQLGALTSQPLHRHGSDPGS
row,Compound,"hERG current change (%, negative = inhibition) at 10uM [%]"
1,CC(C)(C)c1ccc(N2C(=N)SCC2=O)cc1,-0.538
2,Nc1nc2ccccc2n1CCOc1ccccc1Cl,-3.5
3,CCOc1ccc(NC(=O)C(C)Oc2ccc(C#N)cc2)cc1S(=O)(=O)N1CCCC1 (stereo not shown),-62.1
4,CCOC(=O)c1c(C)c(C(=O)NCCN2CCOCC2)c(C)n1C,15.1
5,CN(C)C1(CNC(=O)C2CCN(S(=O)(=O)c3cccc(C(F)(F)F)c3)CC2)CCCCC1,-34.6
6,Cc1cc(C(=O)OCC(=O)Nc2cccc(S(N)(=O)=O)c2)c2ccccc2n1,-4.62
7,CCN(CC)c1ncnc2c1[nH]c1ccccc12,-21.8
8,COc1ccc(NC(C)=O)cc1NC(=O)CN1CCN(C(=O)c2ccco2)CC1,13.9
9,COC(=O)C1=CN(CCCN2CCCC2=O)C=C(C(=O)OC)C1c1ccccc1C(F)(F)F,-57.1
10,CC(=O)c1cc2ccccc2oc1=O,2.96
11,O=C(O)Cn1c2ccccc2c2ccccc21,30.5
12,CCCCN1C(=S)NC[C@@H]1Cc1ccccc1,-11.8
13,CN(CCOc1ccc(Cl)cc1)CC(=O)Nc1ccc(OC(F)F)cc1,-71.4
14,CCN(CC)CC(=O)Nc1ccc(C)cc1C(=O)c1ccccc1,-19.5
15,C=CCN1C(=O)C(O)(CC(=O)c2ccc(OC)cc2OC)c2cc(Br)ccc21 (stereo not shown),-3.68
16,Cc1ccc(-n2nnnc2SCC(=O)Nc2ccccc2N2CCCCC2)cc1C,14.3
17,COc1ccc(N2CCN(C(=O)C3CC(=O)N(c4ccc(C)cc4)C3)CC2)cc1 (stereo not shown),-35.1
18,CCOC(=O)N1CCC(N2CCCC(C(=O)c3ccc4cc(OC)ccc4c3)C2)CC1 (stereo not shown),-74.3
19,O=C(NCCN1C(=O)S/C(=C\c2ccc(F)cc2)C1=O)C1CCN(S(=O)(=O)c2cccs2)CC1,-7.1
20,COCc1ccc(CN2CCCC(CCC(=O)NCc3ccc(C)o3)C2)o1 (stereo not shown),-16.7
21,CC(=O)N(CC1CCCO1)c1nnc(-c2cnccn2)s1 (stereo not shown),12.8
22,CCOc1ccc(/C=N/NC(=O)c2c(C)n(C)c3ccc(OC)cc23)cc1,-5.78

row,Compound,"hERG current change (%, negative = inhibition) at 10uM [%]"
1,CCOc1ccc(C(=O)Nc2c3c(nn2-c2ccc(F)cc2)CS(=O)C3)cc1 (stereo not shown),-1.14
2,O=c1[nH]c(O)c(N=Nc2ccc(S(=O)(=O)N3CCOCC3)cc2)c(=O)[nH]1,-4.59
3,CC(C)(C)OC(=O)N1CCC(c2cc(=O)n3[nH]cc(C(=O)Nc4ccc(F)c(Cl)c4)c3n2)CC1,6.92
4,O=C(c1cc(=O)c2cc(Cl)ccc2o1)N1CCN(Cc2ccccc2)CC1,-70.8
5,COc1ccccc1NS(=O)(=O)c1ccc(C)c(NC(=O)C2CCCO2)c1 (stereo not shown),4.4
6,CN(C)CCCNC(=O)/C=C/c1ccc(OCc2c(F)cccc2Cl)cc1,-67
7,CCN1CCN(c2ccc(NC(=O)c3cc(S(=O)(=O)N4CCCC4)ccc3Cl)cc2)CC1,-27.7
8,COC(CNC(=O)c1cccc2c1C(=O)N(Cc1cccnc1)C2)OC,-15.3
9,O=C(CN(Cc1ccccc1)C(=O)c1ccco1)NCc1ccc(F)cc1,-31.6
10,COc1ccc([C@@H]2C[C@H]3CN(c4ccccc4)C(=O)[C@]34CCCN24)c(OC)c1OC,-78.3
11,C=C(C)Cn1c(N(CCO)Cc2ccccc2)nc2c1c(=O)[nH]c(=O)n2C,-2.53
12,Cc1cc(Cn2nc(-c3ccccc3)cc2C(=O)NCc2cccc(C(F)(F)F)c2)on1,10.8
13,CCOc1cc(/C=N/NC(=O)N/N=C/c2ccc(O)c(OCC)c2)ccc1O,-10.1
14,CCOC(=O)c1c(NC(=O)CSc2nnc(-c3ccccc3C)n2C)sc(C(C)=O)c1C,-63
15,CCCCOP(=O)(c1ccc(N(C)C)cc1)C(O)c1ccc(N(C)C)cc1 (stereo not shown),-5.3
16,COc1ccccc1N1CCN(S(=O)(=O)c2ccc(-n3cnnn3)cc2)CC1,-72
17,CCOc1ccccc1CNC(=O)c1nn(CC)cc1[N+](=O)[O-],9.07
18,CCOC(=O)c1c(CN(C)C)oc2cc(CN(C)C)c(O)c(CSc3ccccc3)c12.Cl,-19.3
19,Cc1ccnc(NS(=O)(=O)c2ccc(NC(=O)Cc3ccc(Cl)cc3)cc2)n1,14.3
20,COc1ccc2c(C)c(CCC(=O)N3C[C@H]4C[C@@H](C3)c3cccc(=O)n3C4)c(=O)oc2c1,-34.9
21,Cc1cc(S(=O)(=O)Nc2cccc(Cl)c2)c(C)s1,8.15
